# Bioassay records (PubChem)
# Shown are actives, neighbours in structure and some others; about 1.6% of the full set was active somewhere.
# PERK inhibitor – blocks human PERK kinase. CHO PERK-DD fusion, SEAP luminescence translation reporter. inhibition, % at 5.6 µM. Q9NZJ5. actives 0.17% (n = 220,000);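 active = inhibition above the mean inhibition of all tested compounds plus 3 SD, set separately per screening campaign, cut at about 2.9% in these data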;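 note: PERK kinase domain activated by AP20187 dimerizer at 100 nM; 0% = DMSO with dimerizer and 100% = rapamycin at 8.4 µM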
# Target sequence (Q9NZJ5 whole entry, looked up, the tested form may be a part): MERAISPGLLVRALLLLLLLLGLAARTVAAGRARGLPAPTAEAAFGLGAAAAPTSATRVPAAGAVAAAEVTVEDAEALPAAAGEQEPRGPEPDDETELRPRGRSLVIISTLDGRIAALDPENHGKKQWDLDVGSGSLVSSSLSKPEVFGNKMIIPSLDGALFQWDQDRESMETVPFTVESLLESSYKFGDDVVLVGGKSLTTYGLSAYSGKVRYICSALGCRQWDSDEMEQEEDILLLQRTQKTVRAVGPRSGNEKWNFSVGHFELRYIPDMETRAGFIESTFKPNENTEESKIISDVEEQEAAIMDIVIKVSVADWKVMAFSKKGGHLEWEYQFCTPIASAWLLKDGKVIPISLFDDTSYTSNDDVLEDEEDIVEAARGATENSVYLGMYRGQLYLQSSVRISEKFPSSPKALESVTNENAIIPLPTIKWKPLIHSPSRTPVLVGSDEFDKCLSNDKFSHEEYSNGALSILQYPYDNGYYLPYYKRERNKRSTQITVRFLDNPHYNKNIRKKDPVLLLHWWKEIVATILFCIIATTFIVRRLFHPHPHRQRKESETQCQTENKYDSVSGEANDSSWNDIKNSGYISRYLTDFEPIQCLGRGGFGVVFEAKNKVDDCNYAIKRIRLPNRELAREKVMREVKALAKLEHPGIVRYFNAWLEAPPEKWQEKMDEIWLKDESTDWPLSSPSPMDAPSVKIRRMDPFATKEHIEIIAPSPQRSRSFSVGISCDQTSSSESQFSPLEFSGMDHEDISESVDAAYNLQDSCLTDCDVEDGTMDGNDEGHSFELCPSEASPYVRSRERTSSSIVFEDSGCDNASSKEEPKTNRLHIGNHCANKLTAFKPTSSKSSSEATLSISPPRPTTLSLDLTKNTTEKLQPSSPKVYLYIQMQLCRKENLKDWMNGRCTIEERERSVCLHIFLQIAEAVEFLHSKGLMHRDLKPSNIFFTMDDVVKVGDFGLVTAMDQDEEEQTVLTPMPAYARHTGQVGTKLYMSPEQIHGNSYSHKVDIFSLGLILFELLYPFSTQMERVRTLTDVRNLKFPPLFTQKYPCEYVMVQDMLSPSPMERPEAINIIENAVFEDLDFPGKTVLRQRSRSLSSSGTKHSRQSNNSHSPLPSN
# CR mimetic SO – yeast age-related superoxide inhibition as caloric restriction mimetic; S. cerevisiae aged cells, superoxide DHE fluorescence; hits give low values; superoxide response (% of plate mean), % at 10 µM; actives 0.18% (n = 330,000);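 active = superoxide response under a set limit, about three screen SD below normal, cut at about 65% in these data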;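 note: yeast aged for seven days with compound at 30 °C before DHE staining; 100% = average MFI of all compound-treated wells on the plate with controls excluded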
# Rce1 inhib – yeast Ras-converting enzyme inhibition; Q03530; yeast membranes, quenched prenylated peptide cleavage fluorescence; calls only; actives 0.27% (n = 290,000);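 active = fall in fluorescence gain of 50% or more versus controls, with final raw signal at or below 3038400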;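 note: plate controls were neutral control wells for no effect and wells lacking membranes for full effect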
# V-ATPase pHluor – alters yeast V-ATPase proton transport | S. cerevisiae, pHLuorin cytosolic pH fluorescence | response, % at 10 µM | AID 504577 | actives 0.37% (n = 350,000); in the data active = response mostly above about 7.3%, no sharp cut-off; inactive = mostly below about 5.4%; note: actives read high
# NALP1 yeast inh – NALP1 inhibition; S. cerevisiae NALP1/ASC/caspase-1 growth, X-gal OD620, 72 h; inhibition, % at 10 µM; actives 0.61% (n = 280,000); in the data active = inhibition mostly above about 24%, no sharp cut-off; inactive = mostly below about 32%
# NALP3 yeast inh – blocks the NALP3 inflammasome reconstituted in yeast. Yeast reconstituted NLRP3/ASC/caspase-1, beta-gal luminescence, 24 h. inhibition, % at 10 µM. actives 0.39% (n = 330,000);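 active = inhibition of 50% or more; inactive = inhibition below 50%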;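 note: plate controls were induced DMSO wells for no effect and uninduced yeast grown without galactose for full effect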
# Superoxide pick – confirmation of caloric restriction mimetics inhibiting yeast age-related superoxide; superoxide response (% of plate), % at 10 µM; S. cerevisiae aging, superoxide DHE fluorescence; hits give low values; actives 1% (n = 850); shares compounds with CR mimetic SO;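 active = superoxide signal below 65% of the plate average of sample wells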;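 note: cells aged with compound for 7 days at 30 degrees C before staining; 100% equals mean DHE fluorescence of all compound wells on the plate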
# DHE counter – DHE fluorescence interference, counter-screen artifact. AID 435000. 850 tested, under 10 active. fluorescence response, % at 10 µM. S. cerevisiae BY4741, flow cytometry; hits give low values. shares compounds with CR mimetic SO;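 active = fluorescence response below 15%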;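 note: percent of the mean fluorescence averaged over all compound wells on the plate; lower means stronger quenching of DHE signal or ROS scavenging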
# * marks the source's active call; other numbers are inactive results; i = inactive; / = not tested or not shown.
SMILES,PERK inhibitor,CR mimetic SO,Rce1 inhib,V-ATPase pHluor,NALP1 yeast inh,NALP3 yeast inh,Superoxide pick,DHE counter
C=CCn1c(SCC(=O)Nc2ccc3c(c2)OCCO3)nnc1-c1ccco1,-1,92,i,2,-10,20,104,102
COc1ccc(C#Cc2c(-c3ccsc3)oc3ccc(N4CCOCC4)cc23)cc1,/,94,i,-4,/,7,/,/
CCC(C)N1CCC2(CC1)N=c1c(c3c4c5c(C)c(O)c3c(O)c1=NC(=O)C(C)=CC=C[C@H](C)[C@H](O)[C@@H](C)[C@@H](O)[C@@H](C)[C@H](OC(C)=O)[C@H](C)[C@@H](OC)C=CO[C@@](C)(O5)C4=O)N2 (stereo partly specified),/,72,/,11,/,20,/,/
O=C(Cc1ccc(-n2c(=S)[nH]c3ccccc3c2=O)cc1)N1CCN(c2ccccc2)CC1,-1,65*,i,2,1,0,96,93
CCOc1ccc2nc(NCCCNS(=O)(=O)c3ccccc3)c(C#N)cc2c1,-1,65*,i,-3,-5,1,100,92
COc1ccc(CNS(=O)(=O)CCNCCc2ccccc2)cc1,/,/,/,0,/,/,/,/
Cc1ccc(S(=O)(=O)N2CCN=C2SCc2ccccc2)cc1,0,63*,i,0,26,/,99,100
CN1CCN(C(=O)c2cn(-c3ccccc3)nc2-c2cccs2)CC1,-1,105,i,0,11,5,/,/
N#CCCN(Cc1ccccc1)C(=S)NC(=O)c1ccccc1,-1,57*,i,2,25,12,102,107
Cc1ccccc1-c1n[nH]c(=S)o1,0,111,i,2,5,19,/,/
O=C(NC1CC1)C1CCN(c2ccc(S(=O)(=O)N3CCOCC3)cc2)CC1,1,65*,i,1,4,2,103,114
NC(=O)c1ccc(NC(=O)COC(=O)c2ccccc2Nc2ccccc2)cc1,1,56*,i,22,11,10,96,98
CN(C)S(=O)(=O)c1ccc(NC(=O)CN2CCN(c3ccccn3)CC2)cc1,/,80,i,-4,11,8,107,91
CCOc1cccc(-c2nnc(SCC(=O)Nc3cccc(OC)c3)n2N)c1,-2,/,i,7,10,/,104,100
O=C(/C=C/c1cccs1)NC(=S)NNC(=O)Cc1cccs1,1,39*,i,-1,-56,15,73,97
Cc1ccccc1-c1nc(CS(=O)(=O)CC(=O)NCCCN2CC(C)CC(C)C2)c(C)o1 (stereo unspecified),/,65*,i,-1,-3,14,94,90
CC1CC(C)CN(CC(=O)NCCc2ccc(S(N)(=O)=O)cc2)C1 (stereo unspecified),1,62*,i,0,-1,-3,108,118
COc1ccc(/C(N)=N/OC(=O)Cc2ccc(C)cc2)cc1,1,104,i,-1,16,7,/,/
O=C(CN1CCN(C(=O)c2ccco2)CC1)Nc1cc(S(=O)(=O)N2CCCC2)ccc1Cl,/,/,/,2,/,/,/,/
CN(c1ccccc1)S(=O)(=O)c1ccc(NC(=O)c2nc(S(C)(=O)=O)ncc2Cl)cc1,/,62*,i,5,19,1,101,95
CCOc1ccc(C)cc1S(=O)(=O)N1CCCCC1,1,95,i,9,11,-13,/,/
COc1ccc(S(=O)(=O)NC(N)=NCCc2ccc(OC)c(OC)c2)cc1C,1,64*,i,0,12,-4,100,90
O=C(COC(=O)Cc1c[nH]c2ccccc12)Nc1cccc(Br)c1,/,/,/,4,/,/,/,/
C[C@]12CCC3C(CC[C@H]4CCCC[C@]34C)C1CC[C@@]2(O)CNCCO (stereo partly specified),/,111,i,-2,9,20,91,95
CC(C)c1ccc(S(=O)(=O)N2CCC(C(=O)N3CCN(c4cccc(Cl)c4)CC3)CC2)cc1,/,/,/,-4,/,/,/,/
SMILES,PERK inhibitor,CR mimetic SO,Rce1 inhib,V-ATPase pHluor,NALP1 yeast inh,NALP3 yeast inh,Superoxide pick,DHE counter
Cc1ccc(C)c(NC(=O)C2CC3CCC2C3)c1 (stereo unspecified),/,98,i,1,12,8,/,/
O=C(O)C1=CCC=CC1C(=O)O (stereo unspecified),/,/,/,2,/,/,/,/
O=C1NC(Cc2ccccc2)c2nc3cc(Cl)ccc3c(=O)n2-c2ncccc21 (stereo unspecified),/,/,/,-2,/,/,/,/
Cc1ccc(F)cc1NC(=O)CN1CCN(c2ccccn2)CC1,-1,97,i,5,-5,-3,106,89
O=C(c1ccc2nc3ccccc3c(=O)n2c1)N1CCN(Cc2ccc3c(c2)OCO3)CC1,-1,91,i,1,-7,19,/,/
NS(=O)(=O)c1ccc(NS(=O)(=O)c2ccc(Br)cc2)cc1,/,91,i,0,7,2,102,90
COc1cc(C)c(S(=O)(=O)N2CCCC2)cc1C(C)C,1,91,i,3,6,49,92,90
O=C(Nc1ncc2c(n1)CC(c1ccccc1)CC2=O)c1ccco1 (stereo unspecified),0,113,i,4,-86,26,/,/
C[C@H]1CN([C@@H](C)CO)C(=O)CCCn2nncc2CO[C@@H]1CN(C)C(=O)c1ccncc1,/,/,/,2,/,/,/,/
CC(C)(C)C1=CC(=Nc2ccccc2N)C=C(C(C)(C)C)C1=O,0,95,i,2,25,2,/,/
C=CC1CN2CCC1CC2C(O)c1ccnc2ccc(OC)cc12 (stereo unspecified),/,/,/,6,/,/,/,/
CCc1ccc(CN2CCC(Oc3cc(C(=O)NC4CC4)ccc3OC)CC2)cc1,/,/,/,0,/,/,/,/
COc1ccc2cc(C[C@@H]3CC[C@@H](CNC(N)=O)O3)ccc2c1,/,95,/,0,/,/,/,/
O=S(=O)(c1ccccc1)N1CCN(c2ncccn2)CC1,1,111,i,3,5,20,/,/
C[C@H](NC(=O)c1nc[nH]c1C(=O)NC1CCNCC1)C(=O)OCc1ccccc1,/,103,/,/,/,11,/,/
Clc1ccc2c(N/N=C/c3cccnc3)ccnc2c1,0,92,i,-2,8,25,/,/
O=C(O)c1ccc(NS(=O)(=O)c2cc(Cl)ccc2Cl)cc1,1,105,i,7,0,10,114,119
CNC1(C)[C@H]2CC[C@H](C2)C1(C)C (stereo partly specified),/,86,/,-5,/,-14,/,/
O=C(CSc1ccc(-c2nc3ccccc3[nH]2)cn1)Nc1ccc(S(=O)(=O)N2CCCC2)cc1,1,64*,i,2,16,-2,119,109
COc1ccc(C(=O)N2CCN(c3ccccc3OC)CC2)cc1,0,109,i,-1,12,3,97,91
CC(=O)OCCN(Cc1ccccc1)Cc1ccc2c(c1)OCO2,0,64*,i,0,7,2,116,111
OCCN(CC#CCn1c2ccccc2c2ccccc21)CCO,0,106,i,5,/,15,87,105
O=C(CN1CCN(c2ccccn2)CC1)Nc1ccccc1F,/,95,i,-4,1,25,/,/
